This note sets out measurements from PubChem BioAssay (NCI).

About 83,000 compounds went through this panel and 20% of them were active in at least one assay; those are over-represented in the sample as a whole.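 Activity criterion: percent growth below 10, measured after cells in 96-well plates were exposed to a single compound concentration for 48 hours.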 Activity calls are given as the source filed them.

The assay relates to OVCAR-8 ovarian. The assay can be described thus: NCI-60 one-dose screen, 48 h (100 = growth as untreated, 0 = no growth, -100 = all killed). As to conditions: 10 µM unless noted. On the procedure:
Growth inhibition of the OVCAR-8 human tumor cell line is measured as a screen for anti-cancer activity. Cells are grown in 96 well plates and exposed to the test compound for 48 hours. Compounds are tested at a single concentration, which is 10^-5 M for most compounds. The reported endpoint is percent growth (GI% or GIPRCNT), where numbers from 0 - 100% represent growth inhibition, and numbers from -100% - 0 represent cell death. For example, a value of 40 represents 60% growth inhibition. A value of 0 means no net growth occurred over the course of the experiment. A value of -40 indicates 40% of cells at the beginning of the experiment died by the end of the experiment. A value of -100 means all cells are dead at the end of the experiment.
NCI-60 Human Tumor Cell Lines Screen was performed using the standard one-dose NCI protocol, which is described in more detail at https://dtp.cancer.gov/discovery_development/nci-60/default.htm.
Compounds with GIPRCNT values below 10 were considered active. Activity score was based on GIPRCNT using the following formula: […]
Score is 0 for GIPRCNT values of 100 or above, 50 for GIPRCNT values of 0, and 100 for GIPRCNT values of -100.
Consider `OC1CCN(CCCOc2c3ccc(Cl)cc3nc3c2oc2ccccc23)CC1`, for which the growth is 3.92% (active).

Turning to `COc1cc(N=Cc2sc(Nc3nccs3)nc2O)cc(OC)c1OC`, the growth is 81.2% (inactive).

On to `Nc1c(C(=O)c2ccc(Br)cc2)oc2nc(-c3cnccn3)cc(-c3cccs3)c12`, for which the growth was 103% (inactive).

For `COC1CCN(Cc2ccc3c(NNC(=O)c4cnccn4)nc4cc(F)ccc4n23)C1` (stereo not given), the growth was 14.4% (inactive).

Consider `Fc1ccc(-c2cc3nc(C(Cl)Cl)nc(-c4ccccc4)n3n2)cc1`, for which the growth is 8.61% (active).

For the molecule `CS(=O)(=O)c1ccc(-c2nc3ccccn3c2/C=N/Nc2nc(-c3ccc(Br)cc3)cs2)cc1`, the growth is 99.1% (inactive).

`CCOc1ccc2nc(NC(=O)c3ccc(C(F)(F)F)cc3)sc2c1`: the growth is 107% (inactive).

Take `COc1cc(-c2ccc3ncnc(NC(C)c4ccccc4)c3c2)cnc1OC` (stereo not given): the growth is 55.2% (inactive).

As to `C#Cc1nc(C2=C(C)C(=N\O)/C(=N/O)C2)cs1`, the growth was 92.3% (inactive).

As for `COc1ccc(COc2ccc(/C=C3/C(=O)Nc4cc(Cl)ccc43)cc2)cc1`, the growth is 96.3% (inactive).

Regarding `COc1cccc(NC2=CC(=O)C(C)=C(C)C2=O)c1`, the growth is 16.9% (inactive).

As for `COc1cc(/C=C/C(=O)c2cc(OC)c(OC)c(OC)c2)ccc1Oc1nc(NCCO)nc(N2CCOCC2)n1`, the growth was 21.2% (inactive).

For `O=C(N/N=C/c1cccs1)c1[nH]c2ccc(Br)cc2c1-c1ccccc1`, the growth is 3.38% (active).

As to `O=c1/c(=C\c2ccc(-c3ccccc3)o2)sc2nc(-c3ccccc3)nn12`, the growth was 105% (inactive).

Regarding `Cc1ccc(CNS(=O)(=O)/N=C2\NC(=O)NC2=C(Cl)Cl)cc1`, the growth is 91.2% (inactive).

As for `CN(C)CCCNc1c2ccc(Cl)cc2nc2c1oc1ccc(Cl)cc12`, the growth is -78.6% (active).

For the molecule `Clc1ccc2c(NCCCN3CCOCC3)c3oc4ccc(Cl)cc4c3nc2c1`, the growth was 35.6% (inactive).

Consider `Nc1cc(-c2c[nH]c3ccc(Cl)cc23)nc2cc(-c3c[nH]c4ccc(Cl)cc34)nn12`, for which the growth is 70.7% (inactive).

With `COc1ccc(/C=C2\SC(=Nc3cc(C)on3)NC2=O)cc1`, the growth was 102% (inactive).

As for `CCN1CCN(S(=O)(=O)c2oc(-c3ccc(Cl)cc3)nc2C#N)CC1`, the growth was 85% (inactive).

In the case of `O=C1Nc2cc(Cl)ccc2/C1=C\c1ccc(OCc2ccc([N+](=O)[O-])cc2)cc1`, the growth was 78.8% (inactive).

With `NS(=O)(=O)c1cccc(Nc2nc(SCC(=O)c3ccc(Cl)cc3)nc3ccccc23)c1`, the growth was 39.9% (inactive).

Take `Cn1cc(-c2cc(N)n3nc(-c4cn(C)c5ccc(F)cc45)cc3n2)c2cc(F)ccc21`: the growth was 20% (inactive).

`C=CCn1c(SCC(=O)c2ccc(Br)cc2)nnc1-c1c[nH]c2ccccc12`: the growth is 94.7% (inactive).

Consider `COC(=O)C(C)NS(=O)(=O)/N=C1\NC(=O)NC1=C(Cl)Cl` (stereo not given), for which the growth is 100% (inactive).

With `CCCCCCNC(=O)Oc1ccc(/C(=C(/C)c2ccccc2)c2ccc(OCCN3CCCCCC3)cc2)cc1`, the growth is 66.1% (inactive).

For `Nc1cc(-c2c[nH]c3ccc(F)cc23)nc2cc(-c3c[nH]c4ccc(F)cc34)nn12`, the growth was 89.8% (inactive).

On to `Cc1sc2nc(NCc3ccccc3Cl)[nH]c(=O)c2c1C`, for which the growth was 88.1% (inactive).

On to `C#Cc1nc(C2=C(C)C(OC(=O)CCC(=O)O)CC2)cs1` (stereo not given), for which the growth is 99.3% (inactive).

In the case of `COc1cc(OC)c(C2C(Cl)C(=O)N2Nc2ncnc3ccccc23)cc1OC` (stereo not given), the growth was 104% (inactive).

As for `Cc1cccc2sc(/N=C(\N)C(Cl)(Cl)Cl)nc12`, the growth is 102% (inactive).

For the molecule `OC1CCN(CCCOc2c3ccccc3nc3c2oc2ccc(Cl)cc23)CC1`, the growth was 18.7% (inactive).

For the molecule `O=[N+]([O-])c1ccc(O)c2ncccc12`, the growth is 16.9% (inactive).

Turning to `COc1cccc(-c2nn(-c3ccccc3)cc2-c2ccnc(N3CCN(C(=O)Nc4ccc(F)cc4)CC3)c2)c1`, the growth was 48.8% (inactive).

For `CC(C)(C)Nc1nc2c(OCCc3ccccc3)cccn2c1-c1ccccc1Cl`, the growth was 9.35% (active).

On to `CS(=O)(=O)Nc1ccc(-c2nn(-c3ccc(S(C)(=O)=O)cc3)cc2/C=C/C(=O)c2ccc(NC(=O)CO[N+](=O)[O-])cc2)cc1`, for which the growth is 101% (inactive).

Take `CS(=O)(=O)c1ccc(-c2nc3ccccn3c2/C=N/Nc2nc(-c3ccc(Cl)cc3)cs2)cc1`: the growth was 98% (inactive).

As for `NS(=O)(=O)c1cccc(Nc2nc(SCC(=O)c3ccc([N+](=O)[O-])cc3)nc3ccccc23)c1`, the growth was 24.1% (inactive).

For `O=C(CN1C(=O)/C(=C/c2ccccc2)SC1=S)N1CCOCC1`, the growth was 102% (inactive).

Regarding `COc1ccc(-n2c(SCC(=O)Nc3ccc(-c4nc5ccccc5[nH]4)cc3)nc3ccccc3c2=O)cc1`, the growth was 20.9% (inactive).
